In PubChem BioAssay AID463173 (ICCB-Longwood Screening Facility, Harvard Medical School, 2010):
Screen size: about 52,000 compounds; about 4,300 (8.3%) were called active. The sample holds actives, similar compounds and a random draw of the others, so the mix is not that of the screen. Unmarked numbers belong to inactive results. Rule as the data show it: active = survival mostly below about 52% (no sharp cut-off); inactive = mostly above about 56%.

Tested on: DeltatarO mutant
Test: S. aureus survival, RN4220 and DeltatarO strains – OD600, teichoic acid synthesis inhibitors, primary screen (AID 463173)
Conditions: S. aureus RN4220 wild type/DeltatarO growth, OD600, 18 h, hits give low values, screened at 18.75 µg/mL (by protocol)

Structure (SMILES)	survival
COc1ccc(Nc2nc(N)nc(CSc3nc4cc(OC)ccc4s3)n2)cc1	41% (active)
CN1CCN(c2nc3c(S(=O)(=O)c4ccccc4)nnn3c3ccsc23)CC1	86%
COc1ccc(-c2nc3ccccc3o2)cc1NC(=O)c1cc([N+](=O)[O-])ccc1N1CCOCC1	44% (active)
O=C(Nc1ccc(F)cc1F)N1CCc2c(sc3c2CCCC3)C1c1ccc(F)cc1 (centres undefined)	93%
CN(C)c1ccc(C(CNC(=O)c2ccccc2F)N2CCc3ccccc32)cc1 (centres undefined)	105%
Cc1cc(C)cc(OC(C)C(=O)Nc2nonc2-c2ccc(Br)cc2)c1 (centres undefined)	14% (active)
CCOc1ccc(NS(=O)(=O)c2ccc(-c3cc(C)no3)s2)cc1	87%
CCc1ccc(-c2nn(CC(=O)Nc3ccccc3C)c3c2cnc2ccc(C)cc23)cc1	70%
CCN(CC)N=Nc1ccc(S(=O)(=O)Nc2nc(C)cc(C)n2)cc1	100%
CS(=O)(=O)N(CC(=O)Nc1cccnc1)c1ccc(Cl)cc1	91%
COc1ccccc1NC(=O)Cn1ccn(-c2cc(C)cc(C)c2)c(=O)c1=O	55%
Cc1ccccc1C(=O)N(Cc1nc(-c2ccc(Cl)cc2)no1)C(C)C	78%
CCN1C(C(=O)c2ccccc2)=C(OC(=O)COc2ccc(C)cc2)c2ccccc2S1(=O)=O	79%
COc1ccc(NC(=O)C2CCN(S(=O)(=O)c3c(C)noc3/C=C/c3cccs3)CC2)cc1	90%
CCCN1C(=O)C2(c3ccccc31)c1c(oc3ccc(C)cc3c1=O)C(=O)N2CCOC (centres undefined)	60%
CC1=C(C(=O)NCc2ccccc2Cl)C2(CCCCCC2)OC1=O	49%
CCCn1c(CCC(=O)Nc2ccccc2OC)nc2cccnc21	88%
CC(=O)N1CCc2c(sc(NC(=O)CSc3ccc(F)cc3)c2-c2nc3ccccc3s2)C1	108%
N#C/C(=C/c1ccc(-c2cccc(C(F)(F)F)c2)o1)C(=O)OC1CCCCC1	82%
Cc1ccc2nc(/C(C#N)=C/c3cccc(Br)c3)[nH]c2c1	3% (active)
CN(C(=O)CCc1nc(-c2ccccc2F)no1)c1ccc(Cl)cc1	56%
N#CC1=C(N)SC(N)=C(C#N)C1c1ccc(O)cc1	82%
O=C(CSc1ncc2c(n1)-c1ccc(Cl)cc1N(Cc1ccccc1)S2(=O)=O)Nc1ccc(F)c(F)c1	131%
COc1cc(Cl)ccc1OC(=O)c1cn(-c2ccccc2OC)c(=O)c2ccccc12	58%

Structure (SMILES)	survival
Cc1ccc(C)c(NC(=O)CSc2nncn3c2cc2sccc23)c1	69%
CCCN1CCN(C(=O)Cn2ncc3c4ccccc4n(Cc4cccc(Cl)c4)c3c2=O)CC1	72%
COc1cc(C(=O)Nc2nnc(S(=O)(=O)N(C)c3ccccc3)s2)cc(OC)c1OC	40% (active)
Cc1cccc(C)c1Nc1c(-c2ccccn2)nc2ccc(Cl)cn12	135%
Cc1cc(C)cc(NC(=O)C(=O)NCC(c2cccnc2)N2CCc3ccccc32)c1 (centres undefined)	43% (active)
O=c1c2sc3ccccc3c2n(Cc2ccccc2Cl)c(=O)n1Cc1ccccc1	56%
O=C(NC(=O)c1ccc(F)cc1)Nc1ccc(-c2cc(C(F)(F)F)nn2-c2ccccc2)cc1	61%
COc1cccc(-c2nc3c(c(SCC(=O)Nc4cc(C)ccc4C)n2)Cc2c(CO)cnc(C)c2O3)c1	77%
COc1ccccc1CNc1ccc(-c2nc(-c3ccco3)no2)cc1[N+](=O)[O-]	45%
CCN(c1cccc(C)c1)S(=O)(=O)c1c(C)nc2sc(C)cn2c1=O	73%
CC(C)CC(=O)N1c2nc(C(C)C)nn2C2(CCCCC2)[C@@H]2CCCC[C@@H]21	79%
Cc1ccc(C2CCN(C(=O)Nc3ccc(Cl)cc3)C2)cc1 (centres undefined)	81%
CCN(CC)CCNC(=O)c1ccc(-n2c(-c3ccccc3)cc3c2CCCC3)cc1	8% (active)
CCn1c(C(=O)N2CCC(C(=O)NCCc3ccc(C)cc3)CC2)cc2sccc21	58%
Cn1c(CCNC(=O)c2ccco2)nc2cc(NC(=O)COc3ccc(Cl)cc3)ccc21	58%
COc1ccccc1C(=O)Oc1c(Sc2ccccc2)c(C)nn1C(C)(C)C	87%
CC(=O)c1cccc(NC(=O)Cn2ccn3nc(-c4ccccc4)cc3c2=O)c1	83%
Cc1ccccc1OCC(=O)Nc1ccc(-c2nc3ncccc3o2)cc1	60%
CS(=O)(=O)c1ccc2nc(NC(=O)CN3C(=O)c4ccccc4C3=O)sc2c1	85%
Cc1ccn2c(Nc3ccccc3C)c(-c3ccccc3)nc2c1	0% (active)
COc1ccc(Cn2c(C(=O)O)c(CNCCc3ccccc3Cl)c3ccc(C)cc32)cc1	80%
Cn1cc(C(=O)Nc2ccc(C#N)cc2)c2ccccc2c1=O	63%
COc1ccc(N(CC(=O)NCCc2ccccc2)S(=O)(=O)c2ccccc2)c(OC)c1	57%
Cc1cccc(OCC(=O)NC(Cc2c[nH]c3ccccc23)C(=O)O)c1C (centres undefined)	48%

Structure (SMILES)	survival
CCOc1ccc(C(=O)Nc2onc3c2CCCC3)cc1	72%
O=C(CSCc1cc(=O)c2cc(F)ccc2[nH]1)Nc1ccccc1Cl	94%
Cc1ccc(S(=O)(=O)NCC(c2ccc(N(C)C)cc2)N2CCc3ccccc32)cc1C (centres undefined)	131%
O=C(Nc1ccc(S(=O)(=O)N2CCCCC2)cc1)C(F)(F)F	58% (active)
N#Cc1cc2c(cc1C#N)Oc1ccccc1O2	103%
C=Cc1ccc(Cn2c(C)c(CNCCc3ccccc3C)c(C(=O)O)c2C)cc1	53%
Cc1ccc(C)c(Nc2nc3nonc3nc2Nc2cccc(C)c2C)c1	2% (active)
Cc1oc(-c2ccccc2F)nc1CSc1nnc(C)n2c1cc1occc12	74%
O=C(NC1CCCCC1)c1ccc2c(c1)N(Cc1ccccc1)C(=O)c1ccccc1S2	46% (active)
COC(=O)c1ccccc1NC(=O)c1cc2c(-c3ccc(OC)c(OC)c3)nn(C)c2s1	97%
CCCOc1cccc(C2c3c(oc4ccc(F)cc4c3=O)C(=O)N2c2nc(C)c(C(C)=O)s2)c1 (centres undefined)	65%
CN1CCc2nc3sc(C(=O)c4ccc(F)cc4)c(N)c3cc2C1	71%
COc1ccc(S(=O)(=O)N(C)Cc2nc(-c3cccc(C)c3)no2)cc1	51%
O=C1NC(c2ccccc2)/C(=C(\O)c2ccccc2)C1=O (centres undefined)	70%
CCOc1ccccc1N(CC)C(=O)c1cc2c(=O)n(CC)c3ccccc3c2s1	121%
COc1ccc(-n2c(=O)c3ccc(C(=O)NCc4ccc(C)cc4)cc3n(Cc3ccc(F)cc3Cl)c2=O)cc1	99%
CC(C)CCSc1nnc2n(-c3ccccc3)c(=O)c3c4c(sc3n12)CC(C)CC4 (centres undefined)	70%
CCOC(=O)N1CCc2c(sc3c2c(=O)n(Cc2ccccc2)c(=O)n3Cc2cccc(C)c2)C1	83%
Cn1c(=O)c2c(-c3ccccc3)n3c(c2n(C)c1=O)C(c1cccc([N+](=O)[O-])c1)Nc1ccccc1-3 (centres undefined)	53%
COC(=O)CSc1nnc(C2CCCCC2)n1Cc1ccccc1	116%
O=S(=O)(c1ccccc1)c1nc(-c2ccc(F)cc2)oc1N1CCCCCC1	33% (active)
Cn1nc(C(=O)NCc2ccc(Cl)cc2)c2c1-c1ccccc1SC2	78%
COC(=O)c1cc(NC(=O)CCc2c(C)nc3cc(-c4ccccc4)nn3c2C)cc(C(=O)OC)c1	118%
COc1ccc(-c2nc3nc(C)cc(Nc4cccc(C(F)(F)F)c4)n3n2)cc1	63%

Structure (SMILES)	survival
CC(=O)Nc1ccc(C(=O)Nc2ccc3c(c2)N(C2CCCC2)C(=O)c2ccccc2S3)cc1	-4% (active)
Cn1c(=O)cc(SCC(=O)NCc2ccc(F)cc2)c2ccc(Cl)cc21	91%
CC1=Nc2cc(C(=O)NC3CCC(C)CC3)ccc2Sc2c(C)ccc(C)c21 (centres undefined)	73%
Oc1ccc2ccccc2c1/C=N/c1nccs1	81%
N=c1n(CCN2CCCCC2)c2ccccc2n1CC(O)COc1ccc(Cl)cc1Cl (centres undefined)	-16% (active)
CCC(=O)N1CCc2cc(Br)cc(S(=O)(=O)N3CCC(C(=O)Nc4ccccc4CC)CC3)c21	84%
Cc1ccc(C)c(Nc2nn3c(=O)c4cc5c(cc4nc3s2)OCO5)c1	37% (active)
Cc1oc(-c2ccc(Cl)cc2)nc1CN1CCCC(C(=O)NCCc2ccccc2)C1 (centres undefined)	44% (active)
COc1ccc(C)cc1N(CC(=O)N1CCC(C)CC1)S(=O)(=O)c1ccc(C)cc1	55% (active)
Cc1nc2ccccc2n1C(C)c1ccccc1 (centres undefined)	77%
CC(C)CCOc1ccc(Oc2nc(N(C)C)nc(N(C)C)n2)nn1	62%
COc1ccc(CCNc2nc3c(-c4cccc(C(F)(F)F)c4)nnn3c3ccccc23)cc1OC	85%
CCN(Cc1ccccc1)S(=O)(=O)c1cc(Br)cc2c1N(C(=O)C1CC1)CC2	58%
CCCS(=O)(=O)c1ncc(Cl)c(C(=O)Nc2scc(-c3ccccc3)c2C(=O)OCC)n1	25% (active)
Cc1ccc(OCC(=O)Nc2ccc(Cl)c(-c3nc4ccccc4[nH]3)c2)cc1C	43% (active)
O=C(Nc1c(-c2ccccc2)nc2ccccn12)c1ccccc1F	48%
Cc1cccc(C)c1Nc1c(-c2ccsc2)nc2cccc(C)n12	54%
Cc1cccc(OCC(=O)Nc2cccc(C(=O)OCc3cc(=O)n4c(C)csc4n3)c2)c1	-5% (active)
CCCOc1ccc(Oc2nc(NCC(C)C)nc(N3CCOCC3)n2)nn1	74%
CN(Cc1ccccc1)c1nc(-c2ccc(F)cc2)cc(C(F)(F)F)n1	72%
CCOc1ccc(S(=O)(=O)NCCc2sc(-c3ccc(C)cc3)nc2C)cc1	102%
CC(=O)c1ccc(C(=O)N(Cc2cccnc2)c2nc3c(C)c(C)ccc3s2)cc1	-1% (active)
